The record followed here is ChEMBL document CHEMBL4513216, “Probing the Open Global Health Chemical Diversity Library for Multistage-Active Starting Points for Next-Generation Antimalarials” (ACS Infect Dis, 2020).

Hit rate of the full screen: of about 68,000 compounds, about 2,700 (4%) showed an effect of 50% or more. Shown is part of a subset that was picked to be rich in strong results.

For the test, the system named is Plasmodium berghei. The experiment in a line: Screen against P. berghei liver stage (PbLuc), transformed with Luciferase, at 2uM. The class given is functional, HepG2. Particulars: tested at 2 uM.
`Cc1cc2c(cc1NC(N)=O)OCO2`: the INHIBITION is 23.3%. In the case of `COc1ccc2c(c1)C1(CCN(Cc3ccoc3)CC1)N(C)CC2` it was -11.19%.

Regarding `Cc1cnc(NC2CCc3c(ccc(=O)n3C)C2)nc1` (stereo not given), the INHIBITION is reported as 58.93%. In the case of `CN1CCN(c2ccc(F)cc2NC(=O)NCC[S+](C)[O-])CC1` (stereo not given) it was 17.98%; in that of `CC(NC(=O)N1CCSC(C)(C)C1)c1noc(-c2ccccc2)n1` (stereo not given), 29.13%; in that of `Cc1c(C(=O)NCCC(=O)N2CCOCC2)sc2ccc(F)cc12`, -6.64%. In the case of `COCCNC(=O)Cn1cc2c(n1)c(C)nn2C(C)C` it was -28.32%; in that of `CCc1nc(CN(C)C2CCN(CCS(C)(=O)=O)C2)no1` (stereo not given), 50.72%; in that of `Cn1cc(C(=O)NCc2ccc(N3CCCC3)nc2)ccc1=O`, -0.05%. `Cc1cccc(=O)n1CCC(=O)N1CCC2(CC1)OCCCC2O` (stereo not given): the INHIBITION is 62.96%. As for `O=C(c1cn(CC(=O)N2CCCCC2)c2ccccc12)C1CC1`, the INHIBITION came out at -27.61%. The result for `O=C1COC2(CCN(S(=O)(=O)C3CC3)CC2)CN1c1cccnc1` reads 10.37%. For the molecule `CCS(=O)(=O)Cc1ccn(-c2cccc(F)c2)n1`, the INHIBITION was 6.82%. Regarding `Cc1ncc(CN2CCC(c3nc4cc(Cl)ccc4o3)CC2)s1`, the INHIBITION came to 56.38%. The result for `COc1ccc(C2CCCN2C(=O)NCCNc2ccccn2)cc1` (stereo not given) reads -34.82%; that for `O=C1NC2(CCN(Cc3cccnc3)CC2)CC1c1cccnc1` (stereo not given), -22.79%; that for `O=C(NCc1ccccc1)N1CCC2(CC(=O)N(c3ccsc3)C2)C1` (stereo not given), 18.86%. Turning to `Cc1cccc(CN2CC[C@H]3[C@H]2CCN3C(=O)c2cnn(C)c2)n1`, the INHIBITION is 51.4%. For the molecule `CCCc1n[nH]c(C2CN(C(=O)CCCn3ccnc3C)CCO2)n1` (stereo not given), the INHIBITION came to -15.07%. The result for `c1csc(CN2CCC3(CCOCC3COCC3CC3)CC2)n1` (stereo not given) reads -23.51%; that for `Oc1nc(-c2cnccn2)nc2c1CCN(Cc1ccccn1)C2`, 19.47%.

In the case of `Cc1ccc(CN2C[C@H](OCC3CCN(C)CC3)[C@H]3COC[C@H]32)o1`, the INHIBITION stood at -14.64%.

For the molecule `Cn1cccc1CN1CCC2(CCCN(C(=O)c3cccnc3)C2)CC1`, the INHIBITION amounted to 61.08%.

In the case of `Cc1cnc(-c2nc(-c3cccc(CN4CCOCC4)c3)no2)cn1`, the INHIBITION is listed as 15.74%.

Turning to `Cc1ncc(C(=O)NC2CCN(CCOc3ccc(Br)cc3)CC2)s1`, the INHIBITION turned out to be 60.13%. Turning to `COCc1nc(C(=O)N2CCCCC2Cn2cc(C)cn2)cs1` (stereo not given), the INHIBITION is recorded as 29.71%. The result for `Cc1ccc(CC(=O)N2CC[C@@H]3CN(CCN(C)C)CCO[C@@H]3C2)cc1` reads 50.96%; that for `NCC(c1ccc(Cl)cc1)N1CCc2sccc2C1` (stereo not given), -5.59%; that for `O=C(NCCNc1ncccn1)c1ccc(Br)cc1`, -68.24%. The result for `CCCc1nc(CNc2ccc(F)c(F)c2)no1` reads -48.48%; that for `CN1CCN(C(=O)CCc2cc(Br)cs2)CC1`, 72.05%; that for `CN(C)C(=O)c1ccn(-c2ccc3ccccn23)n1`, 6.35%. The result for `CC(C)(C)NC(=O)CN1CCCC(c2ccc(C(=O)O)cc2)C1` (stereo not given) reads 31.27%; that for `CCc1nc(CN2CCCN(C(=O)c3occc3C)CC2)cs1`, 21.52%; that for `Cc1ccccc1-n1c(C)cc(C(=O)N2CCn3c(C)nnc3C2)c1C`, -61.5%. Regarding `CNS(=O)(=O)c1cnccc1N1CCN(C(C)C)CC1`, the INHIBITION amounted to 15.75%. With `CCn1c(C2CCN(C(=O)c3cc(CC(C)C)no3)CC2)nn(C)c1=O`, the INHIBITION was 51.31%. The result for `N#Cc1nc(COc2ccc3c(c2)OCO3)oc1N1CCCC1` reads -9.89%. The result for `Clc1ccccc1OCCc1cc(C2CCNC2)n[nH]1` (stereo not given) reads 16.14%. In the case of `CC1(C(=O)NCc2cccnc2Oc2ccc(F)cc2F)CCCNC1` (stereo not given) it was -20.29%; in that of `NCCO[C@H]1C[C@@H](O)C12CCN(C1Cc3ccccc3C1)CC2`, -17.86%; in that of `Cc1cccc(=O)n1CCC(=O)N1CC[C@@](O)(C2CCC2)[C@H](C)C1`, -11.55%.

In the case of `CC(C)N(CC(N)=O)CC(=O)NCCc1c(F)cccc1F`, the INHIBITION is recorded as 37.18%. Consider `Cc1nn(-c2ccccc2)c(C)c1CN1CCNCC1`, for which the INHIBITION amounted to 1.79%. The result for `Cc1oc(C(=O)O)cc1S(=O)(=O)Nc1ccc(Cl)c(F)c1` reads 56.67%. The result for `COc1ccc(Cl)cc1NC(=O)CCNc1ccc(C#N)cn1` reads 9.27%; that for `COc1cccc(OCC2CCCN(C(=O)c3cnn(C)c3)C2)c1` (stereo not given), 29.13%; that for `CN(Cc1noc(C2CC2)n1)C1CCN(CCn2cccn2)C1` (stereo not given), 10.1%. The result for `N#CCCN(CC1CCOC1)Cn1ccc(-c2cccs2)n1` (stereo not given) reads -42.48%; that for `Cc1ccc(C(=O)NCCCN(C)S(C)(=O)=O)cc1-n1cccc1`, -5.68%; that for `COc1cc(CCC(=O)N2CCC(c3cnccn3)CC2)on1`, -56.97%.

As to `CCc1noc(C2CCCCN2C(=O)c2ccc3c(c2)OCO3)n1` (stereo not given), the INHIBITION is on record as 25.67%.

`Cc1nn(C)c(C)c1C(C(=O)O)N1CCc2ccccc2C1` (stereo not given): the INHIBITION is 11.33%.

`CN(C)C(=O)c1cc2c(nc1NCC1CC1)CCNCC2`: the INHIBITION is recorded as 43.06%.

Regarding `Cc1noc(CNc2cccc(C(=O)N3CCCC(O)C3)c2)n1` (stereo not given), the INHIBITION is reported as 60.9%. Turning to `O=C(c1cccc(F)c1)N1CCC2(CC1)CC(N1CCOCC1)C2`, the INHIBITION came out at -21.77%. Consider `COCCN(C)C(=O)c1nc2c(s1)CCCN2C`, for which the INHIBITION is reported as 32.04%. Regarding `N#CCCNC(=O)CSc1cc(F)ccc1F`, the INHIBITION turned out to be 51.83%. In the case of `CN(C)C(=O)c1csc(-c2ccoc2)n1` it was 38.83%; in that of `c1ccc(Cn2ccnc2CNCC2CCCN2c2cccnn2)cc1` (stereo not given), 11.2%; in that of `NC(=O)CN1CCC(C(=O)NCCc2nc(-c3ccccc3)cs2)CC1`, -13.72%. Regarding `CC(C)c1nn(C)c(Cl)c1CNCc1ccc2c(c1)OCCO2`, the INHIBITION is recorded as 8.37%.

As to `COCCOCC(=O)N1C[C@@H]2CC[C@H](Oc3cccc(F)c3)[C@@H]2C1`, the INHIBITION is 24.06%.

On to `O=c1cccnn1CC1CN(CC2CCCC2)Cc2nccn2C1` (stereo not given), for which the INHIBITION was determined as 52.83%.

For `O=C1CCC2(CCCN(C(=O)c3ccccn3)CC2)N1` (stereo not given), the INHIBITION was 28.2%. For `O=C(c1ccc2[nH]nnc2c1)N1CCC(Nc2cccnn2)CC1`, the INHIBITION is recorded as -23.42%. In the case of `O=C(NCC(=O)N1CCCC(n2cncn2)C1)OCc1ccccc1` (stereo not given) it was 21.64%. In the case of `CN(Cc1ccccc1)C1(C(=O)NC(CO)CO)Cc2ccccc2C1` it was 31.35%. For `Cc1cnc(CN2CCCC(c3cc(C)[nH]n3)C2)cn1` (stereo not given), the INHIBITION worked out at 43%. The result for `CCC(=O)NC(C)c1ccccc1C` (stereo not given) reads -6.19%.
